The record followed here is ChEMBL document CHEMBL3988442, “University of Dundee, Small-Polar-MMV Screening Library” (2021).

For part of these data: Measured potencies and affinities stand elsewhere.

Common to all, as to design: scale not given: direction of the effect not stated beside the values
Assay [1] has as its target Protein translocase subunit SecA (Escherichia coli (strain K12)) (UniProt P10408). Nature of the assay: Assay to Identify E. coli SecA ATPase Inhibitors. Type of assay: functional. As to conditions: 30 µM.
The target of assay [2] is T1, Ubiquitin-activating enzyme e1, putative (Leishmania donovani (strain BPK282A1)) (UniProt E9BSI1).
T1 sequence (whole entry): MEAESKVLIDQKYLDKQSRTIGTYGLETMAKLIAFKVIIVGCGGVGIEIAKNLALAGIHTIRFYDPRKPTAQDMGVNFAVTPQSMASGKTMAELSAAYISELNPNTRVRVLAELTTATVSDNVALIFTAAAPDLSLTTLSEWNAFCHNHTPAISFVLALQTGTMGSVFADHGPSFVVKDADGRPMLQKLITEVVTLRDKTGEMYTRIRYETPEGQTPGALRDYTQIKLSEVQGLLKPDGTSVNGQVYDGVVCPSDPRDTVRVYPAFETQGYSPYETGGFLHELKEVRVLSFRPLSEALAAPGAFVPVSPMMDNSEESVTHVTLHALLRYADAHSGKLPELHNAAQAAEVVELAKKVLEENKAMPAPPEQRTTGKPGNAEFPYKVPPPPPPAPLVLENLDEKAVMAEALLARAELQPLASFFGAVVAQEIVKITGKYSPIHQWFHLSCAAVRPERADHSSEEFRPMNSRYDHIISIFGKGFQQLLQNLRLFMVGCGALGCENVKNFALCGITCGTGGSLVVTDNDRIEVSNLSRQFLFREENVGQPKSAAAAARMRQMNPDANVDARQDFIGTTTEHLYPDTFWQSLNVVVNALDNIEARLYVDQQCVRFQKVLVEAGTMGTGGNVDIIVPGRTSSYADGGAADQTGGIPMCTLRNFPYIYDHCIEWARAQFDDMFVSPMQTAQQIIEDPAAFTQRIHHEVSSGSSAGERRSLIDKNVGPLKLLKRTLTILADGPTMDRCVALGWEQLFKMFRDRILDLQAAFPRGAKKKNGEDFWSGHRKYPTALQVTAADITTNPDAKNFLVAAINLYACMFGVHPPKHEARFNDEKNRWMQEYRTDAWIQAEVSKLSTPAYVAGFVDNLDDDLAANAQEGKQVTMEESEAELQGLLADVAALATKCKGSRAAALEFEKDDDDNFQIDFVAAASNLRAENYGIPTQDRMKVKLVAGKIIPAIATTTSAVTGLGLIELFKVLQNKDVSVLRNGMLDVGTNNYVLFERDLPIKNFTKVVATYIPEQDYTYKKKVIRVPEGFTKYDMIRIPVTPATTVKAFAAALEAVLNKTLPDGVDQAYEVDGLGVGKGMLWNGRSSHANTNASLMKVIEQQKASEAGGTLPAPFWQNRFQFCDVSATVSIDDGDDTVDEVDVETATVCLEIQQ
The assay is described as follows: Leishmania donovani Ubiquitin Activating Enzyme (LdE1). It is filed as functional. The conditions noted are these: 30 µM.

For assay [3], the target named is T2, Aspartate--tRNA(Asp/Asn) ligase (Mycobacterium tuberculosis (strain ATCC 25618 / H37Rv)) (UniProt P9WFW3). Further: in the data most compounds retested in dose-response had high values.
T2 sequence (whole entry): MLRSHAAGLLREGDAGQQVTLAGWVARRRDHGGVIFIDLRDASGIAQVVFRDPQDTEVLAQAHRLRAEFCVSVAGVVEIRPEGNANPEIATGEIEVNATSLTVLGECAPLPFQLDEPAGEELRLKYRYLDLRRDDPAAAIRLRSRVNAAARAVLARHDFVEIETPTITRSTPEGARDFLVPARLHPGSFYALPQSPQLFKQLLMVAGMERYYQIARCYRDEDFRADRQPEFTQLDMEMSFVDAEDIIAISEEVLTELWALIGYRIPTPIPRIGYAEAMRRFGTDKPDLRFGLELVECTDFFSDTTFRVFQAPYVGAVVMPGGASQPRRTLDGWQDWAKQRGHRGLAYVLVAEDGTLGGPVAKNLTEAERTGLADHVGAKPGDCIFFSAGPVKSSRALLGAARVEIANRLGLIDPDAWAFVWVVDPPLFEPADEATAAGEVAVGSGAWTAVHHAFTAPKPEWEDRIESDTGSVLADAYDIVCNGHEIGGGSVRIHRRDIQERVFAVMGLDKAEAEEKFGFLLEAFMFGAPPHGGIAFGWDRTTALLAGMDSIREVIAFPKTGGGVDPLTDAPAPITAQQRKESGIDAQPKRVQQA
The assay is described as follows: Assay for Asp RNA synthetase-1 from Mycobacterium tuberculosis. Type of assay: functional. As to conditions: 30 µM.

Assay [4] concerns the target AMP-activated protein kinase, AMPK (Homo sapiens) (UniProt P54646+O43741+P54619+Q9UGJ0+Q9Y478+Q13131+Q9UGI9). Nature of the assay: AMP-dependent Kinase enzyme assay. An in vitro enzyme assay that detects ADP turnover that is directly proportional to AMPK activity. This uses naive AMPK that is activated during the assay with MK-8722. It is filed as functional. As to conditions: 30 µM.

Assay [5] addresses Sialic acid-binding Ig-like lectin 9 (Homo sapiens) (UniProt Q9Y336). Nature of the assay: Hs-Siglec9 ALPHAscreen SOP 20170721. The conditions noted are these: 10 µM. Background: In Alpha technology, singlet oxygen from a donor bead excites a nearby acceptor bead.
The subject of assay [6] is Trypanosoma cruzi. Nature of the assay: Trypanosoma cruzi phosphomannomutase and mannose-1-phosphate guanylyltransferase assay. The conditions noted are these: 10 µM. Type of assay: functional.
Assay [7] deals with T3, Arginase-2, mitochondrial (Homo sapiens) (UniProt P78540).
T3 sequence (whole entry): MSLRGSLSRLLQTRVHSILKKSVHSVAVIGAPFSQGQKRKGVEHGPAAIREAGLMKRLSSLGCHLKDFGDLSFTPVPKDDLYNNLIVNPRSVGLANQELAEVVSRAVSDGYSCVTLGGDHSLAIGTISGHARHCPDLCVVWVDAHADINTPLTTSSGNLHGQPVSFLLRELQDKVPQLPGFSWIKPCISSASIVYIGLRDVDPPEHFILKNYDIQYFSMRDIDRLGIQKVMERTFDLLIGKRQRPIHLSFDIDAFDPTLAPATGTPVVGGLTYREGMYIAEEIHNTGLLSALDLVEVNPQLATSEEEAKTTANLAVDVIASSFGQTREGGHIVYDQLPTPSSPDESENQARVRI
Nature of the assay: in vitro enzyme assay to detect the production of urea directly proportional to the activity of Arginase II. Further: in the data most compounds retested in dose-response had high values. Type of assay: functional. As to conditions: 33.3 µM.

For assay [8], the target named is T4, Proteasome subunit beta (Trypanosoma cruzi) (UniProt O96673).
T4 sequence (whole entry): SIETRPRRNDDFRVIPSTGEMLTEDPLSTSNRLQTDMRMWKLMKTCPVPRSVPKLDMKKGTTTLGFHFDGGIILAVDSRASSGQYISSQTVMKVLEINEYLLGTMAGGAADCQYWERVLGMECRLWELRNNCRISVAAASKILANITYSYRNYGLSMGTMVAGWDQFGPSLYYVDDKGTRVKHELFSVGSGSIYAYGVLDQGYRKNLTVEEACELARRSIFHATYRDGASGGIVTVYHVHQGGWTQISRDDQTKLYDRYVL
The assay is described as follows: Trypanosoma cruzi proteasome chymotrypsin-like activity (TcProtChymo) assay. Further: in the data most compounds retested in dose-response had high values. It is filed as functional. As to conditions: 9.37 µM.

Assay [9] is filed under the species Homo sapiens. Nature of the assay: To identify inhibition of the IFN signalling (Jak-Stat) pathway via expression of an eGFP reporter gene under the control of an IFN-stimulated response element (ISRE) containing MxA promoter. As to conditions: 30 µM. Type of assay: functional. In general terms: Reporter assays use an easily measured gene product as a stand-in for the process of interest.

In assay [10] the target is Shiga toxin 2 (Escherichia coli O157:H7) (UniProt P09385+P09386). The assay is described as follows: E. coli 0.157:H7 Shiga Toxin SOP - stx2 screening assay. It is filed as functional. The conditions noted are these: 30 µM.
The target in assay [11] is T5, Tyrosyl-tRNA synthetase, putative (Trypanosoma cruzi (strain CL Brener)) (UniProt Q4DSP6).
T5 sequence (whole entry): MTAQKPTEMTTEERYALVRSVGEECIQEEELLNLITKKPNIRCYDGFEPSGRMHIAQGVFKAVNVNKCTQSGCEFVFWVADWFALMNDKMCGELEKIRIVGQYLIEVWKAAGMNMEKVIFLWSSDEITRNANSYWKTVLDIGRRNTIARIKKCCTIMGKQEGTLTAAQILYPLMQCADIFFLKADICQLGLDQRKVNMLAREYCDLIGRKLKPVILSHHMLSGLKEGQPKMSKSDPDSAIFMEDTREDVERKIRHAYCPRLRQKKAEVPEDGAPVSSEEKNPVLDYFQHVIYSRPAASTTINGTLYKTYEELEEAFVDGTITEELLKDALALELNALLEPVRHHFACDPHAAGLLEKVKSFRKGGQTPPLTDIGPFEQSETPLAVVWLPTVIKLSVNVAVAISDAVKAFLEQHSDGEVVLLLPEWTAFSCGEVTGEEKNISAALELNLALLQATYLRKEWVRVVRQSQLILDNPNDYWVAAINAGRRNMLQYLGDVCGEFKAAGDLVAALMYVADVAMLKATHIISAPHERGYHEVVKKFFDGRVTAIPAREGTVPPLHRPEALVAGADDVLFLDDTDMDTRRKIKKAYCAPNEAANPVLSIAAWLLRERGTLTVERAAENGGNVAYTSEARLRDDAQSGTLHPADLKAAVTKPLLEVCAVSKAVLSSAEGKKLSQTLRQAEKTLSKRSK
Nature of the assay: Trypanosoma cruzi tyrosyl tRNA synthetase (TcYRS) _High Tyrosine SOP. Further: in the data most compounds retested in dose-response had high values. It is filed as functional. As to conditions: 30 µM.

The target in assay [12] is T5, Tyrosyl-tRNA synthetase, putative (Trypanosoma cruzi (strain CL Brener)). Nature of the assay: Trypanosoma cruzi tyrosyl tRNA synthetase (TcYRS) SOP. The conditions noted are these: 30 µM. It is filed as functional.
The target of assay [13] is Chromo domain-containing protein 1 (Saccharomyces cerevisiae (strain ATCC 204508 / S288c) (Baker's yeast)) (UniProt P32657). The assay is described as follows: ScCHD-1 Enzyme Inhibition Assay. Further: in the data most compounds retested in dose-response had high values. Type of assay: functional. The conditions noted are these: 30 µM.
Sequence of Chromo domain-containing protein 1 (Saccharomyces cerevisiae (strain ATCC 204508 / S288c) (Baker's yeast)) (P32657 whole entry, the tested form may be a part): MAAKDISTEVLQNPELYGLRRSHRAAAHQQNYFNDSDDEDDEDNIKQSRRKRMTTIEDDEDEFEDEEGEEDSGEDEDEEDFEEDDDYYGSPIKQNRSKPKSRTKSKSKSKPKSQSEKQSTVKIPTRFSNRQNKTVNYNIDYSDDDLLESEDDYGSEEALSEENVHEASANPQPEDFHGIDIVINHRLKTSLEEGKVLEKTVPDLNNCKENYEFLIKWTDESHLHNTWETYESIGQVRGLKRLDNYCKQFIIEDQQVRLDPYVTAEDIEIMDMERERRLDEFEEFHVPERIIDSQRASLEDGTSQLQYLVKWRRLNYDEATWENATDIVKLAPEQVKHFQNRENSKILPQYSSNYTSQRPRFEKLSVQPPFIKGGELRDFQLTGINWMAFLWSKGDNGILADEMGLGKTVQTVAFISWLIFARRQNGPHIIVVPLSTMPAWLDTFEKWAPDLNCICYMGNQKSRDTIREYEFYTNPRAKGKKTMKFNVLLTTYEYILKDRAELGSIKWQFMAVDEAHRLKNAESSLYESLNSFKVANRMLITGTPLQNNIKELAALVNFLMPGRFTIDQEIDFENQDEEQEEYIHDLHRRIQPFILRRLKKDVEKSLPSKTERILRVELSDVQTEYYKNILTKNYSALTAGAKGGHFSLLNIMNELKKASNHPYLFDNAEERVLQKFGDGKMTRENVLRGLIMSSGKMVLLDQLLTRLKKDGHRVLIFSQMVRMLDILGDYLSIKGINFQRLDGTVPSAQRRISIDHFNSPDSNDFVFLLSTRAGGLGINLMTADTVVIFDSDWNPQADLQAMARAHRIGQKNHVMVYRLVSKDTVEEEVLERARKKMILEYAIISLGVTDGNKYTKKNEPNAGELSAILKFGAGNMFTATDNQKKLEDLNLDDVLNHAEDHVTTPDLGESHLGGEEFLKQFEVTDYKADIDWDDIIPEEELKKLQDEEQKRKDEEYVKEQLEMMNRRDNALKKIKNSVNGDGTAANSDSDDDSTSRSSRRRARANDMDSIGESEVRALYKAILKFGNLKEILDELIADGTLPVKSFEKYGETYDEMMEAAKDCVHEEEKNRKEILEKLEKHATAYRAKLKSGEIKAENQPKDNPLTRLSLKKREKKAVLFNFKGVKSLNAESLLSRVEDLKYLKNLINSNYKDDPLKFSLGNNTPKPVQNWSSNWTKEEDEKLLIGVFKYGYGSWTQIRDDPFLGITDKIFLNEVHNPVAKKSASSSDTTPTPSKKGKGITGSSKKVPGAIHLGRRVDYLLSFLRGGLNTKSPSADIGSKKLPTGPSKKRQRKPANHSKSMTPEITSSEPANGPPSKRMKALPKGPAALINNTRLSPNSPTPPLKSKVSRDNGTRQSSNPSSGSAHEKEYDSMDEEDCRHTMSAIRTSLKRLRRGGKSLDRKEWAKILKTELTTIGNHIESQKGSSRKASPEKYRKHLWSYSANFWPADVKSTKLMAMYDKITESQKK

Sequence of Sialic acid-binding Ig-like lectin 9 (Homo sapiens) (Q9Y336 whole entry): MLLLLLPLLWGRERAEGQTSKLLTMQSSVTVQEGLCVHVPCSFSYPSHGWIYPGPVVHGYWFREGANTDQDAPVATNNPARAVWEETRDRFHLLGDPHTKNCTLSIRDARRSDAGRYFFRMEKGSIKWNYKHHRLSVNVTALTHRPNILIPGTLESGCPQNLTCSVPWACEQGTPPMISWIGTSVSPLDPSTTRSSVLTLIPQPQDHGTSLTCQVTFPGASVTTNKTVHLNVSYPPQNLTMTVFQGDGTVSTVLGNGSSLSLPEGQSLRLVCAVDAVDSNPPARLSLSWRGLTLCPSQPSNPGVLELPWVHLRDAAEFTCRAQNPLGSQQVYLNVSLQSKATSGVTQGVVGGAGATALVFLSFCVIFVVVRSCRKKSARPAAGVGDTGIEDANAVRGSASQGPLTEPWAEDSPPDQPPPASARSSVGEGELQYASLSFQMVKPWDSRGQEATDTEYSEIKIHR
Sequence of Protein translocase subunit SecA (Escherichia coli (strain K12)) (P10408 whole entry): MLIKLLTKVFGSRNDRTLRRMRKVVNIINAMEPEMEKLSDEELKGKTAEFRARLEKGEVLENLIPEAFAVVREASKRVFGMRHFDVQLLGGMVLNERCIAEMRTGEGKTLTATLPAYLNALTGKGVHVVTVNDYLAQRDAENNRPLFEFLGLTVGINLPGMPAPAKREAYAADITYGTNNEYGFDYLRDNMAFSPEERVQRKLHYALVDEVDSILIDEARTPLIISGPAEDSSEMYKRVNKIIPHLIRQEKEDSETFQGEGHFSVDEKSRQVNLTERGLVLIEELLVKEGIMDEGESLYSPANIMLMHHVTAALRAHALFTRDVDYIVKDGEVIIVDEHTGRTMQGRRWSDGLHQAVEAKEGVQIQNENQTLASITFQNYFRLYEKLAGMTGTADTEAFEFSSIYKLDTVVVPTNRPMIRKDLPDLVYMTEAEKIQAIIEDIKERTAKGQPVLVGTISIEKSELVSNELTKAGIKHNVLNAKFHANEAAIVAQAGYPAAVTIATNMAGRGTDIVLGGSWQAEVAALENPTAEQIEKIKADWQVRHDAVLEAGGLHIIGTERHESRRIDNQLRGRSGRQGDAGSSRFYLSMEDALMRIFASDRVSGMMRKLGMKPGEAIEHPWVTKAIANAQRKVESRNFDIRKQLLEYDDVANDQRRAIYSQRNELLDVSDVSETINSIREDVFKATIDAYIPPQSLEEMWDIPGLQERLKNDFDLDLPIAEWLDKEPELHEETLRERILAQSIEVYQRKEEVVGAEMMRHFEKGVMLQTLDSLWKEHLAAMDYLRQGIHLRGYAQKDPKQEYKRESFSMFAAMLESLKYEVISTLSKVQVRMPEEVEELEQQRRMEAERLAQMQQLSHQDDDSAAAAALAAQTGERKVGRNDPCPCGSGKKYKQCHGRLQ

For `Cc1cnc(N2CCCC3(CCCN(C)C3)C2)nc1` (stereo not drawn), the Percent Effect in [1] is -4.89%; in assay [2] it was 0%; in assay [3], -0.912%; in assay [4], 0.0306%; in assay [5], 4.33%; in assay [6] it was 3.37%. For the same molecule, the Percent Effect in [7] is -6.79%; in [8], 8.82%; in [9], -22.4%; in assay [10], 7.25%; in [11], -2.08%; in [12], 8.64%. Besides, in assay [13], the Percent Effect is -5.6%.

On to `Cn1cc(C(=O)N2CC[C@@H]3[C@@H]2CCN3Cc2cccnc2)cn1`, for which the Percent Effect in assay [1] is -4.7%; in [2], 8.11%; in [3], 1.51%; in [4], 4.43%; in assay [5] it was 1.46%; in assay [6], -2.83%. Also, the Percent Effect in assay [7] was 0.955%; in assay [8], 17.7%; in assay [9], -13.9%; in [10], -2.5%; in [11] it was 3.24%; in assay [12], 12.8%. Also, the Percent Effect in assay [13] turned out to be 0.704%.

For the molecule `c1cc(CO[C@@H]2CC[C@H]3[C@H]2OCCN3Cc2ccoc2)ccn1`, the Percent Effect in assay [1] is -1.76%; in assay [2], 13.5%; in assay [3] it was 9.49%; in [4], 9.36%; in [5], -7.31%; in assay [6] it was -1.66%. Besides, the Percent Effect in [7] stood at 2.23%; in [8], 27.1%; in assay [9], 33.2%; in [10], 1.68%; in assay [11], 1.08%; in [12] it was 10.3%. The Percent Effect in assay [13] is 1.36%.

Regarding `CCN1C[C@H]2C[C@H](C(=O)NCc3cccnc3)[C@@H](C1)O2`, the Percent Effect in [1] was -1.53%; in assay [2] it was 0%; in assay [3] it was 4.45%; in [4] it was -69.3%; in [5], 5.53%; in assay [6] it was 1.07%. In addition, the Percent Effect in [7] was 2.23%; in [8], 11.1%; in assay [9] it was -10.6%; in [10], 2.21%; in [11], 3.24%; in [12] it was 10.3%. Also, in assay [13], the Percent Effect came to 2%.

In the case of `O=C1N(c2cncnc2)CCC12CCCN(Cc1ccccn1)C2` (stereo not drawn), the Percent Effect in assay [1] is -4%; in assay [2], 5.2%; in assay [3], 3.89%; in assay [4], 3.31%; in assay [5], 8.64%; in assay [6], -1.28%. Also, the Percent Effect was 2.76% in [7]; 2.5% in [8]; -1.38% in assay [9]; -38.2% in assay [10]; 4.3% in [11]; 8.64% in assay [12]. The Percent Effect in assay [13] turned out to be 0.251%.

For the molecule `O=C(Cc1cccs1)N1C[C@@H]2OCCN(CC3CCCC3)[C@@H]2C1`, the Percent Effect in assay [1] was -3.05%; in [2] it was 11%; in [3], -2.94%; in assay [4], -0.507%; in assay [5], 19.2%; in assay [6], 1.59%. In addition, the Percent Effect in [7] is -6.79%; in [8], 4.37%; in assay [9], -10.9%; in [10], 13.2%; in [11] it was 4.17%; in assay [12], 6.17%. For the same molecule, the Percent Effect in [13] was -1.65%.
